# Only some compounds are listed: those with a hit (about 12% of all), similar ones and a draw of the others.
# Sfp inh – inhibitors of Bacillus subtilis Sfp phosphopantetheinyl transferase | Q9F4F7 | Potency, µM, inactives show largest response in the series, negative = inhibition, most hits filed as inhibitors | 310,000 tested, 3.5% active | Biochemical Sfp PPTase activity, qHTS;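 further: the enzyme is Sfp with the accession as filed and its product quenches rhodamine fluorescence; 0% = enzyme reaction without inhibitor and -100% = no enzyme wells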
#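 Buffer: 50 mM Hepes-Na pH 7.6, 10 mM MgCl2, 0.01% Nonidet P-40, 0.01% BSA. Enzyme 15 nM, pre-exposed to compound 15 min; substrates then added and fluorescence change tracked over 30 min.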
# G9a block – G9a (human) methyltransferase inhibition; G9a H3K9 monomethylation, AlphaScreen, 2 h; 350,000 tested, 8.8% active; Potency, µM (top dose mostly 102 µM), for the others: at the highest dose activity, negative = inhibition, actives largely listed as inhibitors; Q96KQ7; further: on the % scale 0 is the no-effect control and ±100 the full control effect; nearly all actives have a fitted effect of over 75% in size
# Target sequence (Q96KQ7 913-1193 limits assumed): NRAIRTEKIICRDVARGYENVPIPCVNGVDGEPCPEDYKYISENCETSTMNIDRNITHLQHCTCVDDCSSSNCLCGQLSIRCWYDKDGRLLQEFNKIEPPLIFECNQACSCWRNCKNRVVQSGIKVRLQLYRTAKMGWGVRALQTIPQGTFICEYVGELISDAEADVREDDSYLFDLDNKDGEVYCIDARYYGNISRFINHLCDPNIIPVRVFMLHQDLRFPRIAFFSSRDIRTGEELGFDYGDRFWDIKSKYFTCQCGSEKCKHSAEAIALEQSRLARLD
#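 Readings reflect AlphaScreen signal from monomethyl-H3K9 antibody detection. HMT at 20 nM; substrate b-H3K9 500 nM; cofactor SAM 20 uM; 2 h RT reaction; compounds tested as titrations in qHTS with 15 min preincubation.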
# BAZ2B block – blocks human BAZ2B. Q9UIF8. AlphaScreen BAZ2B-H3K14Ac peptide displacement. Potency, µM (top dose mostly 114 µM), without a hit: at the top dose activity change, negative = inhibition, actives largely listed as inhibitors. 360,000 tested, 4.4% active. AID 504333; further: on the % scale 0 is the no-effect control and ±100 the full control effect; nearly all actives have a fitted effect of over 60% in size
#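 AlphaScreen luminescence quantifies BAZ2B engagement of H3K14Ac peptide; the protein and biotinylated peptide are both at 50 nM final, buffer PBS pH 7.4 with 0.01% Tween-20, all steps at room temperature.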
# JMJD2A Tudor – JMJD2A Tudor domain (human) inhibition. O75164. AID 504339. 390,000 tested, 4.4% active. Potency, µM (titrated, usually from 114 µM), without a hit: at the highest dose activity change, negative = inhibition, most hits filed as inhibitors. AlphaScreen JMJD2A-Tudor / H3K4me3 peptide binding; further: on the % scale 0 is the no-effect control and ±100 the full control effect; nearly all actives have a fitted effect of over 50% in size
# PLK1 PBD inh – inhibitors of human PLK1 polo-box domain binding. P53350. Potency, µM, for the others: max response, negative = inhibition, most hits filed as inhibitors. 360,000 tested, 2.8% active. AID 720504. Plk1 PBD binding of FITC phosphopeptide, fluorescence polarization; further: series mostly up to about 57 µM; on the % scale 0 is the no-effect control and ±100 the full control effect; nearly all actives have a fitted effect of over 65% in size
# HP1b binding inh – blocks HP1-beta chromodomain binding to methylated histone tails; AlphaScreen HP1-beta / biotin-H3K9me3 peptide binding; Potency, µM (highest dose often 114 µM), for inactives: at the highest dose activity change, negative = inhibition, usual class: inhibitors; 390,000 tested, 0.56% active; AID 540317; further: nearly all actives have a fitted effect of over 70% in size
# Target sequence (P83916 whole entry, looked up): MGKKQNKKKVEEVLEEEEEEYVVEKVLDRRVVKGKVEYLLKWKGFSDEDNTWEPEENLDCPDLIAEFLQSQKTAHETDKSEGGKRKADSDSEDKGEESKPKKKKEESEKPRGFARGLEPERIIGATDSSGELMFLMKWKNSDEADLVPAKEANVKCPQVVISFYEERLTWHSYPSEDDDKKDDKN
#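 HP1-beta protein (50 nM final) preincubated 30 min at room temperature with biotinylated H3(1-18)K9me3 peptide (50 nM) in PBS pH 7.4, 0.01% Tween-20, then compound added for 30 min. AlphaScreen streptavidin donor/nickel chelate acceptor beads (10 ug/mL final), 30 min dark, luminescence read.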
# Starred values were filed as active, the others as inactive; ? = inconclusive; . = no result shown; [ ] = remark or other dose. The call rests on the fitted dose curve; in most records, active means well fitted curve in the direction sought with a large enough effect; inconclusive means small, poorly fitted or top-dose-only effect, or another doubt; inactive means no such curve, though single readings can be large; an effect the other way counts as inactive or inconclusive. Potency means the concentration at half of the fitted maximal effect.
SMILES,Sfp inh,G9a block,BAZ2B block,JMJD2A Tudor,PLK1 PBD inh,HP1b binding inh
O=C(/C=C/c1ccc(F)cc1)NCCc1ccc2c(c1)OCCO2,1%,89µM*,5%,-3%,-3%,36%
CC1CCc2c(sc3nnn(Cc4ccccc4Cl)c(=O)c23)C1 (stereo not given),.,69%[59 µM],48%,43%,.,68%
CCCSc1nnc(Cc2cc(=O)[nH]c(=O)[nH]2)n1-c1cc(C)ccc1C,3%,?,-5%,14µM*,-15%,41%
CC(=O)c1cccc(NC(=O)c2cc3nc(-c4ccc(Br)cc4)cc(C(F)(F)F)n3n2)c1,.,6%[59 µM],2%,7%,.,19%
CN(C)CCCNC(=O)C[C@H]1C[C@H](C(=O)N2CCCCC2)[C@@]2(C)c3[nH]c4cc(-c5ccco5)ccc4c3CCN2C1=O,.,.,.,?,3%,3%
CCOc1ccc(CN(C(=O)/C=C/c2ccco2)C2CCS(=O)(=O)C2)cc1 (stereo not given),?,45µM*,?,-32%,-25%,20%
CC(=O)Nc1nnc(SCc2ccc(C(=O)Nc3ccccc3F)cc2)s1,-4%,45µM*,-1%,-11%,-15%,-22%
COc1ccc(-c2cnc3c(NC(C)=O)cc(-c4ccccc4OC)cn23)cc1OC,.,.,.,.,-17%,.
COc1ccc(Nc2c(C)cccc2C)cc1,-5%,8%[59 µM],-5%,8%,1%,25%
Cc1cc[n+]2c3c(cccc13)CCC2,-1%,?,1%,?,13µM*,-14%
CCN(CC)c1ccc(C(=O)N2CCC(c3c[nH]c4ccccc34)(c3c[nH]c4ccccc34)CC2)cc1,.,0%[59 µM],?,?,.,-12%
COc1ccc(C2C(C(=O)c3cccs3)=C(O)C(=O)N2CCN2CCOCC2)c(OC)c1 (stereo not given),9%,50µM*,-20%,-23%,-7%,9%
COC(=O)COc1ccc(NS(=O)(=O)c2cccc([N+](=O)[O-])c2)cc1,9%,.,-10%,?,24µM*,-21%
O=S(=O)(c1ccc2ccccc2c1)N1CCN(Cc2ccccn2)CC1,71µM*,?,79µM*,3.2µM*,-16%,-9%
CCOC(=O)c1ccc(NC(=O)Cc2noc3ccc(C)cc23)cc1,.,13µM*,-1%,-6%,.,51%
COc1ccc(S(=O)(=O)Nc2ccccc2N2CCOCC2)cc1[N+](=O)[O-],?,.,-30%,-23%,-4%,2%
O=C(CN1C(=O)NC2(CCCc3ccccc32)C1=O)NC1CCCCC1 (stereo not given),.,-14%[2.33 µM],5%,-3%,-6%,24%
CCOc1ccc(CCNC(=O)CCc2cn(Cc3ccc(F)cc3)c3ccccc23)cc1,.,-5%[59 µM],-37%,-24%,.,-2%
CNc1oc(-c2ccccc2)nc1S(=O)(=O)c1ccc(C)cc1,1%,?,-20%,-17%,-8%,33%
CCN(CC)CCOC(=O)C(Cc1cccc2ccccc12)CC1CCCO1 (stereo not given),-24%,-22%,50µM*,20µM*,-6%,?
CC1=NN(C(C#N)c2c(C)nn(Cc3ccccc3)c2C)C(C)(C)C1 (stereo not given),17%,35µM*,-5%,?,-11%,29%
COC(=O)[C@@]1(Cc2ccc(OC)cc2)[C@H]2c3cc(C(=O)N4CCCC4)n(CCN4CCNC4=O)c3C[C@H]2CN1C(=O)c1ccccc1,-11%,79µM*,-11%,.,.,.
Nc1c(C(=O)N/N=C/c2ccc(Cl)cc2)cnn1-c1ccccc1,23%,-3%,-12%,-18%,0%,14%
CN(C)Cc1c(O)ccc2ccccc12,6%,7.9µM*,-18%,5%[11.4 µM],?,36%
c1ccc2c(c1)OCC(c1nnc3sc(-c4ccc5c(c4)OCO5)nn13)O2 (stereo not given),25µM*,5µM*,-4%,-29%,6.7µM*,?
SMILES,Sfp inh,G9a block,BAZ2B block,JMJD2A Tudor,PLK1 PBD inh,HP1b binding inh
CCOc1ccc(/C=C/C(=O)NC2CCCCC2)cc1,13%,10%[0.501 µM],1%,-6%,-6%,13%
Cc1ccc(-n2c(C)cc(C(=O)NS(=O)(=O)c3ccc(C)cc3)c2C)cc1,-3%,50µM*,?,-29%,-7%,2%
O=Cc1ccccc1OCCOc1ccc([N+](=O)[O-])cc1,-8%,-1%,-15%,-29%,27µM*,-12%
COc1ccc(CN2C(=O)c3cccnc3C2=O)cc1S(=O)(=O)NC1CCCCC1,7%,6%,79µM*,21%,8%,32%
CC(=O)Nc1cccc(NC(=O)CSc2nn3c(=O)c(C)nnc3s2)c1,-6%,34%[12.7 µM],8%,?,-18%,57%
CCn1c(C)c(C)c2cc(C(=O)NCc3ccc(F)cc3)ccc21,.,-36%[59 µM],?,?,.,-2%
Cc1ccc(S(=O)(=O)c2nc(C)oc2NCc2ccccc2)cc1,?,8.9µM*,3%,.,.,.
N#Cc1c(N)sc(=S)c2c1CCN(Cc1ccccc1)C2,3.5µM*,?,79µM*,.,.,.
CCn1cnc2cc(NCc3ccc(Br)cc3)ccc21,-1%,13µM*,45µM*,14µM*,-10%,?
C[C@@H]1CN([C@@H](C)CO)C(=O)CCCn2cc(nn2)CO[C@H]1CN(C)S(=O)(=O)c1ccc2c(c1)OCCCO2,.,.,.,.,3%,.
C/C(=N\N1CCN(c2ccc(Cl)cc2)CC1)c1cccc([N+](=O)[O-])c1,-14%,22µM*,?,?,-2%,-17%
Cc1ccc2[nH]c(=O)c(CN(CCc3ccccc3)Cc3nnnn3CC3CCCO3)cc2c1 (stereo not given),-14%,?,5%,-20%,-2%,18%
COc1ccc(N2C(=O)CC(NCCNc3ccc([N+](=O)[O-])cn3)C2=O)cc1 (stereo not given),-10%,6.3µM*,-22%,-18%,-10%,23%
COc1cc2cc(CNc3ccccc3)c(=O)n(CC(=O)Nc3cccc(Cl)c3C)c2cc1OC,.,?,-13%,1%,.,15%
Cc1cc2cc(CNC(=O)CCC(=O)O)ccc2n1C,-18%,18µM*,?,-10%,4%,27%
C=CCNCCOCCSc1ccc(Cl)cc1,-13%,7.9µM*,?,3.2µM*,0%,?
COc1ccccc1OCC(=O)Nc1cc(NC(=O)COc2ccccc2OC)cc(C(=O)O)c1,12%,4%,-10%,-24%,-19%,13%
